Screening data deposited in PubChem BioAssay by National Center for Advancing Translational Sciences (NCATS).
Most compounds without a hit are left out; they make up all but 19% or so of the library.
IL-1B inflam inh – inhibitors of inflammasome signaling (IL-1 beta secretion); THP-1 LPS/ATP IL-1B secretion, AlphaLISA, 16 h; stronger effect = lower value; activity change, % at 57.5 µM; 4.7% of 360,000 active; in the data active = activity change below about -50%; inconclusive = mostly about -30% to -49%
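Secreted IL-1B measured by AlphaLISA bead assay after 16 h compound exposure of THP-1 cells; compounds (final up to 57.5 uM) added 1 h before LPS (250 ng/mL) and ATP (1.25 mM) stimulation; lower signal means less secretion.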
HT1080 IDH1KD tx – kills HT-1080 cells with IDH1 knockdown; HT-1080 IDH1 knockdown viability, ATP luminescence, 48 h; AID 686971; 2% of 360,000 active; Potency, µM (doses to about 46.1 µM), actives largely listed as cytotoxic
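IDH1KD HT-1080 cells, 750/well, RPMI + 5% FBS; compound pinned after 2 h settling; 48 h, 37 °C; CellTiter-Glo luminescence; % activity normalised to DMSO and no-cell wells; curves fitted, classed by r2 and efficacy.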
DT40 TDP1 no CPT – qHTS for Inhibitors of human tyrosyl-DNA phosphodiesterase 1 (TDP1): qHTS in cells in absence of CPT | DT40 Tdp1-/- hTDP1 cells, no CPT, ATP luminescence, 48 h | AID 686978, 2013 | Potency, µM (doses to about 46.2 µM), actives largely listed as inhibitors | 15% of 420,000 active; also: nearly all actives have a fitted effect of over 55% in size
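Chicken DT40 Tdp1-/- cells complemented with human TDP1, screened without camptothecin (DMSO vehicle only), 400 cells/well. Compounds pin-transferred, cells incubated at 37 °C for at least 48 hr. Growth read as ATP-dependent luminescence (CellTiter-Glo, 30 min at RT).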
HT1080NT lethal – kills 2HG-producing HT-1080-NT fibrosarcoma cells. HT-1080-NT fibrosarcoma viability, CellTiter-Glo ATP luminescence, 48 h. Potency, µM (doses to about 46.1 µM), most hits filed as cytotoxic. 1.6% of 360,000 active. AID 686970;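 also: NT is the 2HG producing partner of a matched IDH1 knockdown line; nearly all actives have a fitted effect of over 55% in size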
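HT-1080-NT fibrosarcoma cells (2HG-overproducing), 750 cells/well in RPMI with 5% FBS, dosed after 2 h and incubated 48 h at 37C. CellTiter-Glo luminescence normalized to DMSO and no-cell wells; concentration-response curves fitted and classed.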
DT40 TDP1 CPT – DT40-hTDP1 cell growth loss with CPT; Potency, µM (highest dose often 46.2 µM), most hits filed as inhibitors; 12% of 420,000 active; chicken DT40 Tdp1-/-;hTDP1 cells + 20 nM CPT, ATP luminescence, 48 h; AID 686979; also: nearly all actives have a fitted effect of over 55% in size
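Chicken DT40 Tdp1-/- cells stably complemented with human TDP1 were seeded at 400 cells/well in medium containing 20 nM camptothecin, exposed to pin-transferred compounds, and grown at 37 °C for at least 48 hr. Viability was read as ATP luminescence.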
Each line names hits and unclear results; the compound was inactive in the other large screens. Unless noted, calls follow the shape of the dose curve; as a rule, active = well fitted curve in the direction sought with a large enough effect; inconclusive = small, poorly fitted or top-dose-only effect, or another doubt; inactive = no such curve, though single readings can be large; an effect the other way counts as inactive or inconclusive.

O=c1[nH]nc(Cc2ncc(C(F)(F)F)cc2Cl)c2ccccc12	DT40 TDP1 no CPT 16.4µM, DT40 TDP1 CPT inconclusive
CSC1(SC2=NCCN2)SC2(NCCN2)S1	IL-1B inflam inh inconclusive, HT1080 IDH1KD tx inconclusive, DT40 TDP1 no CPT 13µM, DT40 TDP1 CPT 10.3µM
COc1ccccc1OCC(=O)NCC1(N2CCOCC2)CCCCC1	DT40 TDP1 CPT inconclusive (no result: IL-1B inflam inh, HT1080 IDH1KD tx, HT1080NT lethal)
c1ccc(CN2CCN(CCOCCOc3ccc4c(c3)CCC4)CC2)cc1	IL-1B inflam inh -60, HT1080 IDH1KD tx inconclusive, DT40 TDP1 no CPT 23µM, HT1080NT lethal 16µM, DT40 TDP1 CPT inconclusive
N#C/C(=C\c1c[nH]c2ccccc12)C(=O)NC1CC1	IL-1B inflam inh inconclusive
CCOC(=O)[C@@H]1CSCCS(=O)(=O)N1	DT40 TDP1 no CPT 18µM, DT40 TDP1 CPT 12µM
Cc1ccc(NC(=O)CSc2nnc3nc(C)cc(C)n23)cc1	none (no result: IL-1B inflam inh, HT1080 IDH1KD tx, HT1080NT lethal)
O=[N+]([O-])c1ccccc1/C=N/Nc1nnc(-c2ccccc2)c(-c2ccccc2)n1	DT40 TDP1 no CPT 1.64µM, DT40 TDP1 CPT 2.06µM
O=C(NCc1cccc(Br)c1)C1CC2Cn3c(nc4ccccc43)C2N1c1ccccc1 (configuration not stated)	none
CN(C)CCn1c2c(c(SCC(=O)Nc3ccc4c(c3)OCCO4)nc1=O)CCCC2	none
COc1cc2c(cc1OC)-c1cc(N3CCc4ccccc43)nc(=O)n1CC2	IL-1B inflam inh -65.7, DT40 TDP1 no CPT inconclusive, DT40 TDP1 CPT inconclusive
CC(=O)O[C@]1(C(C)=O)CC[C@H]2[C@@H]3C=C(Cl)C4=CC(=O)CC[C@]4(C)[C@H]3CC[C@@]21C	DT40 TDP1 no CPT 21µM, DT40 TDP1 CPT inconclusive
Cc1nc2ccc(C(=O)Nc3cccc(OCC(=O)N(C)C)c3)cn2c1N(C)CC1CCCCC1	IL-1B inflam inh -51, HT1080 IDH1KD tx inconclusive, DT40 TDP1 no CPT 13µM, HT1080NT lethal inconclusive, DT40 TDP1 CPT 21µM
CCOC(=O)c1c(NC(=O)COc2cccc3c2CCN(CC)C3=O)sc2c1CCC2	DT40 TDP1 no CPT 8.2µM, DT40 TDP1 CPT inconclusive
O=C(Nc1ccc(Cl)c([N+](=O)[O-])c1)c1ccc(NCCCN2CCOCC2)c([N+](=O)[O-])c1	DT40 TDP1 no CPT 2.31µM, DT40 TDP1 CPT 2.31µM
COc1ccc(CCNC(=O)C2CC(c3ccc(C(F)(F)F)cc3)=NO2)cc1 (configuration not stated)	DT40 TDP1 no CPT 15µM, DT40 TDP1 CPT inconclusive
COc1ccc(N2CCN(C(=O)CCc3ccccc3)CC2)cc1	none
CCOc1ccc(C(=O)Nc2ccc(-n3nncc3-c3ccccc3)cc2)cc1OCC	DT40 TDP1 no CPT 14.6µM, DT40 TDP1 CPT 18.4µM (no result: IL-1B inflam inh, HT1080 IDH1KD tx, HT1080NT lethal)
O=C(Cc1ccccc1)NN=Cc1ccccc1	none
Cc1[nH]c2ccccc2c1CN1CCc2ccccc2C1	IL-1B inflam inh inconclusive, DT40 TDP1 no CPT 11.6µM, DT40 TDP1 CPT 10.3µM
COc1cccc(C(=O)NCCc2csc3nc(-c4ccccc4F)nn23)c1OC	DT40 TDP1 no CPT 15µM, DT40 TDP1 CPT 26µM (no result: IL-1B inflam inh, HT1080 IDH1KD tx, HT1080NT lethal)
Cc1cc(NC(=O)CSc2ccccc2)no1	none
COc1ccc(CCNC(=O)C(C(=O)c2ccccc2)n2cc(Cl)ccc2=O)cc1OC (configuration not stated)	none
CC(C)C1C(=O)N(Cc2cn(CCC3OCCCO3)nn2)CCS(=O)(=O)N1Cc1ccc(-c2cccc(CO)c2)cc1 (configuration not stated)	DT40 TDP1 no CPT inconclusive
COc1ccc(CSc2nnnn2C)cc1[N+](=O)[O-]	none
COc1ccc(NS(=O)(=O)c2cccc(C(=O)NNC(=O)c3ccc(=O)[nH]c3)c2)cc1	none
Cc1ccc(S(=O)(=O)N(C)CC(=O)Nc2ncccc2C)cc1	none
O=C(CCNS(=O)(=O)c1ccc(F)c(F)c1)NCCN1CCOCC1	none
C#CC1(O)CCCC2C3CCC4CC(OC(C)=O)CCC4(C)C3C(=O)CC21C (configuration not stated)	DT40 TDP1 no CPT 20.6µM, DT40 TDP1 CPT 23.1µM
CCc1sc(C(=O)Nc2ccccc2N2CCOCC2)cc1C	DT40 TDP1 no CPT inconclusive, DT40 TDP1 CPT 23µM
